# About 83,000 compounds went through this panel and 20% of them were active in at least one assay; those are over-represented in the sample as a whole.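 Method: cells in 96-well plates; compound added at one concentration; 48 h incubation; percent growth measured; values under 10 scored active.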 Values without a mark were called inactive. The source made the active and inactive calls.
# System: SK-MEL-5 melanoma
# Assay: NCI-60 one-dose screen, 48 h (100 = growth as untreated, 0 = no growth, -100 = all killed)
# Conditions: 10 µM unless noted
row,SMILES,growth
1,CC1=CCc2ccccc21,101%
2,O=C1Nc2ccccc2/C1=C/C(=O)c1ccc(N2CCCCC2)cc1,93.2%
3,COc1ccc2nc3c(cc2c1)C(=O)CC(c1ccccc1)C3 (stereo not drawn),30.2%
4,Oc1ccc(N=Nc2nccs2)c(O)c1,87.9%
5,Cc1cc(-c2ccc(N=Nc3c(S(=O)(=O)O)cc4cc(S(=O)(=O)O)cc(N)c4c3O)c(C)c2)ccc1N=Nc1cc(S(=O)(=O)O)c2ccccc2c1O,100%
6,C#CCNC(=O)CC[C@]1(C)[C@H]2CC[C@@H]3[C@@H]([C@@](C)(O)CCC=C(C)C)CC[C@@]3(C)[C@]2(C)CC[C@H]1C(=C)C,9.4% [100 µM] (active)
7,CC(=O)Nc1ccc2nc3ccc(NC(C)=O)cc3[n+](-c3ccccc3)c2c1,96.3%
8,CCN(CC)CCCCCCNc1cccc2cc(Br)cnc12,94.7%
9,COc1ccc(NC(=S)NNc2ccc(-c3ccc(OC)c(OC)c3)nn2)cc1,101%
10,O=[N+]([O-])c1cc([N+](=O)[O-])c(NN=C(c2ccc(O)cc2)c2ccc(O)cc2)cc1Cl,59.5%
11,CC(C)C1=NOC(=O)C1=Cc1cn(-c2ccccc2)nc1-c1cccc([N+](=O)[O-])c1,90%
12,C=C(C)[C@@H]1CC[C@]2(C(=O)NCCNCCNCCN)CC[C@]3(C)[C@H](CC[C@@H]4[C@@]5(C)CC[C@H](O)C(C)(C)[C@@H]5CC[C@]43C)[C@@H]12,-90.1% [100 µM] (active)
13,O=C1COCCN1c1ccc(Nc2nc(Cl)nc(N3CCOCC3)n2)cc1,100%
14,Cn1cc(-c2noc(-c3cn(C)c4ncc(F)cc34)n2)c2cc(Br)ccc21,83.9%
15,CC1(C)NCCC[C@]2(C)[C@H]3C=CC4=C5C[C@](C)(CO)CC[C@]5(C)CC[C@@]4(C)[C@]3(C)CC[C@@H]12,-91.5% [100 µM] (active)
16,CCCC(NC(=O)OCc1ccccc1)C(=O)O (stereo not drawn),90.1%
17,CC(C)C1=NOC(=O)C1=Cc1cn(-c2ccccc2)nc1-c1ccc(Cl)cc1,83.2%
18,COc1cc(OC)cc(C(=O)Nc2cc(-c3cccnc3)nc(NCCCN3CCOCC3)n2)c1,68.3%
19,Brc1ccc2c(c1)CN(C1CCCCC1)CO2,104%

row,SMILES,growth
1,CC/C=C(\C)C(CCC)(CN=O)C(=O)OCC (stereo not drawn),111%
2,O=C(Nc1ccc(F)cc1)c1ccccc1,101%
3,O=C(O)c1cccc(CN2CCN(c3cc4c(cc3F)c(=O)c(C(=O)O)cn4C3CC3)CC2)c1O,102%
4,COC(=O)c1c(C)[nH]c(/C=C2\N=C(c3ccc[nH]3)C=C2OC)c1C,-99.7% (active)
5,C=CCCC1(C)NC(=O)NC1=O (stereo not drawn),104%
6,O=[N+]([O-])c1cccc(N=NNc2cccc([N+](=O)[O-])c2)c1,87.3%
7,Cc1ccc(N)c(O)c1,96.1%
8,CCN(CC)c1ccc2cc(NC(=O)OCCNC(=O)CCNC(=O)[C@H](CC(C)C)NC(=O)C(C)(C)NC(=O)C(C)(C)NC(=O)[C@H](CC(C)C)NC(=O)CCNC(=O)C(C)(C)NC(=O)[C@H](CC(C)C)NC(=O)CCNC(=O)[C@@](C)(CC)NC(=O)[C@H](C)NC(=O)CCNC(=O)C(C)(C)NC(=O)[C@H](C)NC(=O)[C@@H]3CCCN3C(=O)[C@@](C)(CC)NC(=O)[C@H](Cc3ccccc3)NC(=O)C3CCCN3C(=O)C(C)(C)NC(=O)C3CCCN3C(=O)C(C)(C)NC(C)=O)c(=O)oc2c1 (stereo partly drawn),-100% (active)
9,COC(=O)[C@]12CCC(C)(C)C[C@H]1C1=CC[C@@H]3[C@@]4(C)C/C(=C/c5cccnc5)C(=O)C(C)(C)[C@@H]4CC[C@@]3(C)[C@]1(C)CC2,-93.9% [100 µM] (active)
10,CC(C)[C@H]1COC(=O)N1[C@@H]1C(=O)N([C@@H](CCC(=O)N2CCN(C3CCCC3)CC2)C(=O)N[C@@H]2CCCc3ccccc32)[C@@H]1/C=C/c1cccc(Cl)c1,11.7%
11,CCN=Cc1c(O)c(O)c(C(C)C)c2cc(C)c(-c3c(C)cc4c(C(C)C)c(O)c(O)c(C=NCC)c4c3O)c(O)c12,95.4%
12,O=c1cc(-c2ccccc2)oc2c(O)c(O)ccc12,53.6%
13,COc1ccc(C2NC(=O)C(C#N)c3c2sc2c(F)cccc32)cc1 (stereo not drawn),60.6%
14,COc1cc(-c2nc(SCCC(C)C)nc(Nc3ccccc3)c2C#N)cc(OC)c1OC,97.3%
15,O=C(N/N=C\c1cc(Cl)ccc1O)N/N=C/c1cc(Cl)ccc1O,52.1%
16,Cc1ccc(S(=O)(=O)Oc2ccc([N+](=O)[O-])cc2[N+](=O)[O-])cc1,76.5%
17,COCCCNc1nc(NC(=O)c2cc(OC)cc(OC)c2)cc(-c2cccnc2)n1,72.4%
18,CC1(C)CC[C@]2(C(=O)O)CC[C@]3(C)C(=CC[C@@H]4[C@@]5(C)C/C(=C/c6ccco6)C(=O)C(C)(C)[C@@H]5CC[C@]43C)[C@@H]2C1,-75.8% [100 µM] (active)
19,O=C(N=c1n(-c2ccccc2)nc2n1CCN2C1=NCCN1)c1ccc(Cl)cc1,65.6%
